Measurements taken from the supplement of paper PMC13380429.

System: Vero E6 infected with SARS-CoV-2
Experiment: inhibition of SARS-CoV-2 cytopathic effect; higher = more antiviral protection, active = above 15
Details: 48 h

Measured: inhibition of SARS-CoV-2 cytopathic effect

CCN1C(C)(C)CC(Oc2ccc(C(=O)Nc3ccc(NC(=O)Nc4cc(C(C)(C)C)on4)cc3)nc2)CC1(C)C
inactive: 1 nM -2.79% | 8.33 nM -0.55% | 100 nM -1.48% | 833.33 nM -1.05% | 10000 nM -4.86%

CC(=O)CCCCn1c(=O)c2c(ncn2C)n(C)c1=O [pentoxifylline]
inactive: 1 nM 3.31% | 8.33 nM 2.23% | 100 nM 0.1% | 833.33 nM 1.21% | 10000 nM -0.68%

Cc1cc(C(C)(C)CC(C)(C)C)ccc1OCCOCC[N+](C)(C)Cc1ccccc1 [methylbenzethonium-chloride]
inactive: 1 nM -1.31% | 8.33 nM -1.52% | 100 nM -3.07% | 833.33 nM -0.46% | 10000 nM -4.8%

COc1cc2c(NC3CCN(C4CCCCC4)CC3)nc(N3CCCN(C(C)C)CC3)nc2cc1OCCCN1CCCCC1
inactive: 1 nM -0.42% | 8.33 nM 1.56% | 100 nM 0.26% | 833.33 nM -2.24% | 10000 nM 15%

CON [methoxyamine]
inactive: 1 nM 0.67% | 8.33 nM -2.53% | 100 nM -0.44% | 833.33 nM -3.19% | 10000 nM -0.96%

CNNCc1ccc(C(=O)NC(C)C)cc1 [procarbazine]
inactive: 1 nM -1.55% | 8.33 nM 4.48% | 100 nM -0.09% | 833.33 nM 2.14% | 10000 nM 0.27%

Cc1nc2ccc(Oc3ccc(F)cc3)cc2c(=O)n1C[C@H]1CCCN(C(C)C)C1
inactive: 1 nM 0.11% | 8.33 nM 0.49% | 100 nM 1.67% | 833.33 nM 0.07% | 10000 nM -5.71%

CN1CCN(c2cc3c(cc2F)c(=O)c(C(=O)O)cn3-c2ccc(F)cc2)CC1 [difloxacin]
inactive: 1 nM -1.68% | 8.33 nM 2.12% | 100 nM 0.47% | 833.33 nM 0.94% | 10000 nM 1.41%

CN1CCC(OC(c2ccccc2)c2ccccc2)CC1 [diphenylpyraline]
inactive: 1 nM 0.97% | 8.33 nM 0% | 100 nM 0% | 833.33 nM 0.39% | 10000 nM -1.64%
